Experimental data from PubChem BioAssay.
For some of these results: Measured potencies and affinities stand elsewhere. Calls of active or inactive are those of the source.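 The calls were made as follows, unless noted: active = earlier screen potentiator hit that boosts the TRPC4 ion channel at some dose, with a dose response; inactive = no potentiation, no dose response, or not a prior hit.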

Legend:
[1] = test system: TRPC4 beta (transient receptor potential cation channel C4), mouse; assay: activators of mouse TRPC4 channel, confirmation, cell-based, Fluo4 calcium, HEK293 TRPC4beta/mu-opioid, duplicates, 10 µM (AID 2426;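 active = fluorescence ratio normalized to control raised more than 50% in primary screen plus both repeat runs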;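 as to activation: percent rise of integrated ratio over buffer wells lacking compound which define 0%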); conditions: Fluo4 calcium fluorescence, at 10 µM; active compounds read high
[2] = test system: transient receptor potential cation channel C4 beta (TRPC4), mouse; assay: activators of mouse TRPC4 channel, confirmation, cell-based, second round, Fluo4, HEK293 TRPC4beta/mu-opioid, 1 µM (AID 2461;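 active = primary screen active and over 50% activation in each of two duplicate runs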;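 as to activation: 0% = wells without test compound as baseline of integrated fluorescence ratio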); conditions: Fluo4 calcium fluorescence, at 1 µM; active compounds read high
[3] = test system: TRPC4 (transient receptor potential cation channel C4 beta), mouse; assay: positive allosteric modulators of mouse TRPC4, confirmation, cell-based, second round, Fluo-4, HEK293 TRPC4beta/mu-opioid, 1 µM (AID 2554;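 active = primary screen hit whose fluorescence ratio, in both repeats, exceeds the weak agonist control mean by 3 SD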); conditions: DAMGO EC20, Fluo-4 calcium flux, at 1 µM; active compounds read high
[4] = test system: TRPC4 beta (transient receptor potential cation channel C4), mouse; assay: positive allosteric modulators of mouse TRPC4, confirmation, cell-based, Fluo-4, HEK293 TRPC4beta/mu-opioid (AID 2555;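 active = primary screen hit whose calcium fluorescence ratio, in both repeats, exceeds the weak agonist control mean by 3 SD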); conditions: DAMGO EC20, Fluo-4 calcium flux, at 10 µM; active compounds read high
[5] = biological target: Short transient receptor potential channel 4 (Mus musculus) (UniProt Q9QUQ5); assay: inhibitors of mouse TRPC4 channel, confirmation, cell-based, Fluo4, HEK293 TRPC4beta/mu-opioid (AID 2636;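 active = calcium signal cut by more than 3 SD below the full-agonist control yet still positive, in both repeats and the earlier primary screen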); conditions: DAMGO, Fluo4 calcium flux, at 10 µM; active compounds read high
[6] = biological target: Short transient receptor potential channel 4 (Mus musculus) (UniProt Q9QUQ5); assay: inhibitors of mouse TRPC4 channel, confirmation, cell-based, second round, Fluo4, HEK293 TRPC4beta/mu-opioid, 1 µM (AID 2637;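 active = calcium signal ratio cut to more than 3 SD under the fully stimulated control mean yet still positive, in both repeats and the primary screen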); conditions: Fluo4 calcium flux, DAMGO, at 1 µM; active compounds read high
[7] = biological target: Short transient receptor potential channel 4 (Mus musculus) (UniProt Q9QUQ5); assay: TRPC4 positive allosteric modulators, dose response, cell-based, HEK293 TRPC4/mu-opioid, Fluo-4 calcium, EC20 DAMGO (AID 434941);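 also: calcium entry triggered by an EC20 dose of DAMGO at the co-expressed mu-opioid receptor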
[8] = biological target: Short transient receptor potential channel 4 (Mus musculus) (UniProt Q9QUQ5); assay: mouse TRPC4 channel inhibitors, dose response, cell-based, HEK293 TRPC4/mu-opioid, Fluo-4 calcium (AID 434942;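 active = primary screen inhibitor hit that blocks the TRPC4 channel at some tested dose, yielding a dose curve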)
[9] = biological target: Short transient receptor potential channel 6 (Mus musculus) (UniProt Q61143); assay: inhibition of mouse TRPC6 channel, confirmation, selectivity assay for TRPC4 inhibitor project, cell-based, HEK293, membrane potential dye, duplicate (AID 434948;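 active = active in primary screen and both duplicates, each dropping signal beyond three positive-control SD with fluorescence still positive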); conditions: HEK293 TRPC6, membrane potential dye fluorescence, at 10 µM, stimulated with maximal-effect acetylcholine; active compounds read high
[10] = biological target: Short transient receptor potential channel 6 (Mus musculus) (UniProt Q61143); assay: activation of mouse TRPC6 channel, confirmation, selectivity assay for TRPC4 activator project, cell-based, HEK293, membrane potential dye, duplicate (AID 434950;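 active = membrane potential signal rise above negative control mean plus 3 SD in both duplicates, also active in the earlier TRPC4 screen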;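 as to activation: 0% = buffer only wells and 100% = acetylcholine maximal-effect wells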); conditions: HEK293 TRPC6, membrane potential fluorescence, at 10 µM; active compounds read high
[11] = biological target: Short transient receptor potential channel 6 (Mus musculus) (UniProt Q61143); assay: TRPC6 potentiation by TRPC4 potentiator hits, confirmation, selectivity assay for TRPC4 potentiator project, HEK293 cells, membrane potential dye, duplicate (AID 434952;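 active = compound raising the membrane signal above positive-control mean plus 3 SD in both repeats, and a primary screen hit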); conditions: HEK293 TRPC6, membrane potential dye fluorescence, at 10 µM, maximal acetylcholine added after compound; active compounds read high
[12] = biological target: Short transient receptor potential channel 4 (Mus musculus) (UniProt Q9QUQ5); assay: calcium flux activators in TRPC4/5HT1a cells, counter-screen for TRPC4 activator project, cell-based, second counter screen, HEK293 TRPC4/5HT1a, Fluo-4 (AID 434977;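 active = calcium signal rise above buffer-control mean plus 5 SD in both duplicates, and also a hit in the primary screen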;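 as to activation: plate controls were assay buffer for no effect and maximal serotonin response for full effect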); conditions: Fluo-4 calcium flux, at 10 µM; active compounds read high
[13] = calcium flux inhibitors in TRPC4/5HT1a cells, confirmation, counter-screen for TRPC4 inhibitor project, cell-based, second counter screen, HEK293 TRPC4/5HT1a, Fluo-4 (AID 434978;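 active = primary screen active whose calcium signal fell more than 3 SD beyond the full-serotonin control mean in both duplicate plates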;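 also: serotonin given first at submaximal then at maximal dose after compound preincubation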); conditions: Fluo-4 calcium flux, at 10 µM, serotonin added to trigger calcium flux; active compounds read high
[14] = test system: TRPC4 (mouse), co-expressed with 5HT1a in HEK293; assay: calcium flux potentiators in TRPC4/5HT1a cells, confirmation, counter-screen for TRPC4 potentiator project, cell-based, second counter screen, HEK293 TRPC4/5HT1a, Fluo-4 (AID 434979;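 active = signal rise over 3 SD above mean of control wells given weak agonist, in both repeats and first screen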); conditions: Fluo-4 calcium flux, at 10 µM, serotonin added at its EC20 dose; active compounds read high
[15] = calcium flux activation in mu-opioid HEK293 cells, confirmation, counter-screen for TRPC4 activator project, cell-based, HEK293 mu-opioid receptor line (AID 449723;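 active = hit in primary screen, with calcium signal over 5 SD above buffer well mean in both duplicates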;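 also: counter screen cells carry the mu-opioid receptor alone and lack TRPC4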); conditions: Fluo-4 calcium fluorescence, at 10 µM; active compounds read high
[16] = calcium flux enhancement in mu-opioid HEK293 cells, confirmation, counter-screen for TRPC4 allosteric potentiator project, cell-based, HEK293 mu-opioid receptor line (AID 449724;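 active = calcium signal rise more than 3 SD above the low-dose agonist control mean, in both duplicate plates and the primary screen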;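 also: HEK293 cells carrying mu-opioid receptor only with no TRPC4 channel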); conditions: Fluo-4 calcium flux, at 10 µM, compound added before EC20 DAMGO stimulus; active compounds read high

Short transient receptor potential channel 6 (Mus musculus), sequence (Q61143 whole entry, looked up): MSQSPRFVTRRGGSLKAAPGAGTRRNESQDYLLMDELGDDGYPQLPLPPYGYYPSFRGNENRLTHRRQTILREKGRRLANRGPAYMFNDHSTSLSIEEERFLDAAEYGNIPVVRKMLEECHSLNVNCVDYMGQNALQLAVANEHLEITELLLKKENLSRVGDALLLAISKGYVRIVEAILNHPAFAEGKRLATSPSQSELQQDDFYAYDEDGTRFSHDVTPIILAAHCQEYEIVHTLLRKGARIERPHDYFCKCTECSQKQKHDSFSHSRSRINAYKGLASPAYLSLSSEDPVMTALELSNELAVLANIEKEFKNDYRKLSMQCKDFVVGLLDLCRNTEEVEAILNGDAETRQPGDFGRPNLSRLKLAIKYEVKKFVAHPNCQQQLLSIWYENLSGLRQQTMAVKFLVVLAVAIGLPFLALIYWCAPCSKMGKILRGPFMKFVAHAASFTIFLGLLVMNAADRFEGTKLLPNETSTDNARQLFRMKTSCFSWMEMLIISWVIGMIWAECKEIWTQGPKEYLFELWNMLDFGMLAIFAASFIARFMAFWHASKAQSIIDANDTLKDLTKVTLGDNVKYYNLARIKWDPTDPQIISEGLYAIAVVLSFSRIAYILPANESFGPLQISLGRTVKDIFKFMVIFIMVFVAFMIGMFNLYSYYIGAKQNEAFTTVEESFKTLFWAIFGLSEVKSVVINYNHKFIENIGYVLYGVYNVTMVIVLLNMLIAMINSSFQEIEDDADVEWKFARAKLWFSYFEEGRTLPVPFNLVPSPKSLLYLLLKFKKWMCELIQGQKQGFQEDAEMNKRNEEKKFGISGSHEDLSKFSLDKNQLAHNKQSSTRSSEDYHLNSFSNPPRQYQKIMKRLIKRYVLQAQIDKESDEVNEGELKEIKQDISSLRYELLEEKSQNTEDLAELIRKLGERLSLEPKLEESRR
Short transient receptor potential channel 4 (Mus musculus), sequence (Q9QUQ5 whole entry, looked up): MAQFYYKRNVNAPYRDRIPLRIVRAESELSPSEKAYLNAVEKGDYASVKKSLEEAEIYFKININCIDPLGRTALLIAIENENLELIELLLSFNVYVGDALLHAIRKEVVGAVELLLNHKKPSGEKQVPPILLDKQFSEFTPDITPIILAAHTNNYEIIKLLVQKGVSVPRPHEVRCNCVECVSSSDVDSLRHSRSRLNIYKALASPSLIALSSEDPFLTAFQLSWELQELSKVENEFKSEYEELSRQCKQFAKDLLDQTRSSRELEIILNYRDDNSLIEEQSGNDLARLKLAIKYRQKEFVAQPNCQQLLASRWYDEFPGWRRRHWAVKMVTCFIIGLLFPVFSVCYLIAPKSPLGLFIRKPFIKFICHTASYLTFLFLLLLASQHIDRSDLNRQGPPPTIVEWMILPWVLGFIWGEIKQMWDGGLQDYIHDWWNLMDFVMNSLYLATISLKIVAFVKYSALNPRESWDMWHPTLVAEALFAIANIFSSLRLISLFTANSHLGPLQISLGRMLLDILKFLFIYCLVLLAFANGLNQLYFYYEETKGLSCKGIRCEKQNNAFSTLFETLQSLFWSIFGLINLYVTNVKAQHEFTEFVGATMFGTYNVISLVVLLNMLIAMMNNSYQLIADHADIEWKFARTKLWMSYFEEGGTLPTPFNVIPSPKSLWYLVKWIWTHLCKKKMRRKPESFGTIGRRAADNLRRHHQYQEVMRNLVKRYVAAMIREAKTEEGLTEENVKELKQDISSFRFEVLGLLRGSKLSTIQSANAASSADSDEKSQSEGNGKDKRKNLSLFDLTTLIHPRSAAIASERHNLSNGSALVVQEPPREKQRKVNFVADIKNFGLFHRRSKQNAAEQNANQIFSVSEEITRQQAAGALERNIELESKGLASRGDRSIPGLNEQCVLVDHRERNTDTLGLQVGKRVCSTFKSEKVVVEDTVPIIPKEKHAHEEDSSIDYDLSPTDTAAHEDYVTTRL

SMILES	activation [1]	activation [2]	outcome [3]	outcome [4]	outcome [5]	outcome [6]	outcome [7]	outcome [8]	outcome [9]	outcome [10]	outcome [11]	outcome [12]	outcome [13]	outcome [14]	outcome [15]	outcome [16]	outcome [2]	activation [10]	activation [12]	outcome [1]
CN1CCC(CNC(=O)Nc2ccccc2)(c2ccccc2)CC1	97% (active)	52% (active)	inactive	inactive	inactive	inactive	inactive	inactive	inactive	inactive	inactive	inactive	inactive	inactive	inactive	inactive				
Cc1ccc(C)c(OCCCCCn2ccnc2)c1	174% (active)		inactive	inactive	inactive	inactive	inactive	inactive	inactive		inactive		inactive	inactive	inactive	inactive	inactive	49% (active)	25.7% (active)	
CCc1nc(NCCc2ccccn2)c2nnn(Cc3ccccc3F)c2n1	154% (active)		inactive	inactive	inactive	inactive	inactive	inactive	inactive		inactive		inactive	inactive	inactive	inactive	inactive	49% (active)	36.2% (active)	
NC(=O)C1CCCN(CC(O)COCc2ccc(Cl)cc2)C1 (configuration not stated)	140% (active)	133% (active)	inactive	inactive	inactive	inactive	inactive	inactive	inactive		inactive		inactive	inactive	inactive	inactive		31.5% (active)	69.7% (active)	
CCN1CCN(c2ccc(S(=O)(=O)N3CCCCC3)cc2NC(=O)c2cccc(C)c2[N+](=O)[O-])CC1	143% (active)		inactive	inactive	inactive	inactive	inactive	inactive	inactive	inactive	inactive		inactive	inactive	inactive	inactive	inactive		40.7% (active)	
CCN(CCCNS(=O)(=O)c1cc(-c2cc(C)no2)ccc1C)Cc1ccccc1	171% (active)	96% (active)	inactive	inactive	inactive	inactive	inactive	inactive	inactive		inactive		inactive	inactive	inactive	inactive		40.5% (active)	68.6% (active)	
Cc1ccccc1N(CC(=O)N/N=C/c1ccc(F)cc1)C(=O)c1ccccc1			inactive	inactive	inactive	inactive	inactive	inactive	inactive	inactive	inactive	inactive	inactive	inactive	inactive	inactive	inactive			inactive
